The record followed here is paper PMC10668032, “Altered binding affinity of SIX1-Q177R correlates with enhanced WNT5A and WNT pathway effector expression in Wilms tumor”.

Whole data set: some 33,000 sequences, median “e-score” near -0.05, cut for the highest 2% near 0.38. The sample as a whole holds a higher share of the highest values than the screen did.

For the assay, the target named is T1, SIX1-Q177R homeodomain (human, UniProt Q15475 108-198, Q177R).
T1 sequence: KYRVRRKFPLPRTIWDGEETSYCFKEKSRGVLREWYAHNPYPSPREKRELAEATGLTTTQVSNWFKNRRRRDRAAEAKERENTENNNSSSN
In words: universal protein binding microarray; Universal all-10-mer PBM (8x60K, AMADID 030236), 300 nM GST-tagged protein, Alexa Fluor 488 anti-GST; buffer, salt, pH and temperature not stated (as in Berger); high values mean tight binding. The settings on record: protein: ivt; tags: N-terminal GST; dsDNA, one strand shown. In outline:
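GST-tagged homeodomains were made by in vitro transcription/translation and quantified by anti-GST western blot against a recombinant GST standard curve. They were applied in duplicate at 300 nM final concentration to universal 'all 10-mer' protein binding microarrays (8×60K format). Binding was quantified as 8-mer E-scores with the Universal PBM Analysis Suite.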
On to CATTTACA, for which the binding signal was determined as 0.267 ± 0.0374 E-score.

Consider ATGATCCC, for which the binding signal is 0.251 ± 0.0242 E-score. CCCCAACA: the binding signal was determined as 0.278 ± 0.00752 E-score.

On to CAACACAC, for which the binding signal is 0.342 ± 0.0337 E-score. Turning to ATATAGTG, the binding signal was 0.265 ± 0.00494 E-score. Consider AAACTGGT, for which the binding signal was 0.203 ± 0.0496 E-score.

In the case of AGGTACTC, the binding signal is 0.166 ± 0.0232 E-score.

For CCCGGTCG, the binding signal worked out at 0.212 ± 0.00566 E-score. Turning to GTGTGGGA, the binding signal amounted to 0.286 ± 0.0336 E-score. In the case of ACACGTAA, the binding signal turned out to be 0.323 ± 0.00431 E-score. Regarding AGTGGTGC, the binding signal amounted to 0.2454 ± 0.00132 E-score.

In the case of AGTGTGCA, the binding signal was determined as 0.185 ± 0.00583 E-score. With GGGTTTTA, the binding signal came to 0.163 ± 0.0227 E-score.

In the case of GTGTTTAA, the binding signal was determined as 0.375 ± 0.015 E-score. With CCCCTCCG, the binding signal stood at 0.2736 ± 0.00272 E-score. Turning to GGATCACA, the binding signal was determined as 0.168 ± 0.0336 E-score. In the case of AGTTGGGG, the binding signal was 0.16 ± 0.00841 E-score. As to GACAACAC, the binding signal came to 0.386 ± 0.0047 E-score.

Turning to AGACACCA, the binding signal came out at 0.458 ± 0.0134 E-score. Regarding GTGGAGTA, the binding signal turned out to be 0.29 ± 0.0112 E-score. With ACCCCCAT, the binding signal was 0.272 ± 0.0289 E-score. As for ACACCCCC, the binding signal is 0.4871 ± 0.00117 E-score.

Consider CTTTTACA, for which the binding signal was determined as 0.17 ± 0.0837 E-score.

Turning to CACCTTTA, the binding signal stood at 0.223 ± 0.0267 E-score. As for AATACACG, the binding signal came out at 0.379 ± 0.0262 E-score. Take AATACACT: the binding signal was found to be 0.327 ± 0.0629 E-score. For CTCGACCC, the binding signal turned out to be 0.182 ± 0.0618 E-score. Regarding ACACACAC, the binding signal came to 0.315 ± 0.0422 E-score. ACGCCCAA: the binding signal came out at 0.176 ± 0.019 E-score. As for GCCGTGTA, the binding signal is 0.419 ± 0.00774 E-score. Turning to GGCGTGTA, the binding signal came out at 0.4378 ± 0.00204 E-score.

As to GTGTACAA, the binding signal came out at 0.4291 ± 0.00333 E-score. With TATACCCA, the binding signal came out at 0.192 ± 0.0317 E-score.

GGTAACAC: the binding signal was determined as 0.432 ± 0.00841 E-score.

For GTTCGGGA, the binding signal is 0.15 ± 0.0437 E-score. With GATCCCGA the figure was 0.203 ± 0.0172 E-score; with TGTAAACA, 0.262 ± 0.00791 E-score; with GCGTAACA, 0.199 ± 0.0107 E-score. Consider CAGCTACA, for which the binding signal was 0.191 ± 0.0188 E-score. As to CCACTTCC, the binding signal was 0.16 ± 0.0569 E-score. For the sequence GTGTAGCA, the binding signal turned out to be 0.425 ± 0.0131 E-score. For TCCTTACA the value was 0.222 ± 0.0176 E-score. Regarding TCGACACA, the binding signal worked out at 0.188 ± 0.0429 E-score. Consider ACACGTGC, for which the binding signal came out at 0.383 ± 0.0133 E-score.

Turning to ATCGTGTG, the binding signal is 0.229 ± 0.0199 E-score. Regarding AGGATCCC, the binding signal was 0.155 ± 0.0155 E-score. As for AGAGTGTA, the binding signal was found to be 0.424 ± 0.0108 E-score.

For GCGCGACA, the binding signal was 0.155 ± 0.0207 E-score.

Turning to CGCCGACA, the binding signal came out at 0.209 ± 0.0201 E-score.

With GGGTATAC, the binding signal came to 0.262 ± 0.00267 E-score. With CCAACTAC the figure was 0.151 ± 0.00402 E-score; with GATACCTA, 0.3275 ± 0.000891 E-score; with GTGTGAAA, 0.356 ± 0.00667 E-score. Regarding ACCCCGCT, the binding signal is 0.209 ± 0.0248 E-score. For the sequence CCACTGGA, the binding signal came out at 0.206 ± 0.0185 E-score. With ATACGGTG, the binding signal was found to be 0.276 ± 0.0116 E-score. CACAGACA: the binding signal is 0.155 ± 0.0227 E-score. For ACACTAAA, the binding signal came out at 0.345 ± 0.0117 E-score. Take CTATACAC: the binding signal turned out to be 0.379 ± 0.0172 E-score. Consider ACACGCCG, for which the binding signal came to 0.404 ± 0.009 E-score. As to CGAAGTAC, the binding signal was determined as 0.174 ± 0.00912 E-score. In the case of ACGCACCG, the binding signal turned out to be 0.177 ± 0.0273 E-score. For the sequence CACGCATC, the binding signal turned out to be 0.168 ± 0.00731 E-score. For the sequence AACACACT, the binding signal turned out to be 0.276 ± 0.0133 E-score. For AGTGTTGG the value was 0.3564 ± 0.000735 E-score. Turning to AACGGGGT, the binding signal was 0.205 ± 0.0313 E-score.

As for GGTATCGA, the binding signal was 0.2937 ± 0.0007 E-score. Turning to TATCGACA, the binding signal was found to be 0.212 ± 0.0495 E-score.

Turning to GGACCCCC, the binding signal came out at 0.26 ± 0.0595 E-score. For CACGCTCA, the binding signal stood at 0.155 ± 0.038 E-score. Turning to ACCCCGTC, the binding signal turned out to be 0.178 ± 0.0222 E-score. For CACCCCCC, the binding signal was 0.341 ± 0.0318 E-score.

With CACGTGCA, the binding signal stood at 0.218 ± 0.0109 E-score. As for ACACGGTC, the binding signal was 0.4128 ± 0.00131 E-score. With GTAGACAC the figure was 0.409 ± 0.0281 E-score; with ACGACTCC, 0.309 ± 0.0346 E-score. Take ACTGATCC: the binding signal stood at 0.16 ± 0.00427 E-score.

Consider ACACCCAT, for which the binding signal was found to be 0.458 ± 0.00543 E-score.

For AGGACACG, the binding signal amounted to 0.349 ± 0.0239 E-score. Consider ACGCTACA, for which the binding signal was determined as 0.161 ± 0.0151 E-score. For CCCCCTAC, the binding signal turned out to be 0.267 ± 0.031 E-score.

With CCCGAAGG, the binding signal was found to be 0.193 ± 0.0115 E-score. On to AGGGAGTA, for which the binding signal was 0.178 ± 0.0384 E-score. As for CCACTCCA, the binding signal came out at 0.152 ± 0.00234 E-score.

On to GGAACACC, for which the binding signal was determined as 0.4735 ± 0.00301 E-score. Take AGGGTACA: the binding signal was found to be 0.237 ± 0.00699 E-score.
